The text below walks through data of PubChem BioAssay (NCATS).

In general, viability refers to a read-out of living cells in per cent, often relative to untreated cells.

Experiment [1] addresses Cellular tumor antigen p53 (Homo sapiens) (UniProt P04637). Put plainly: Primary qHTS for small molecule compounds that upregulate eGFP-tagged delta133p53alpha (in N-terminal) cells. (AID 2060322).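 For activation: series mostly up to about 56 µM; 0% = DMSO vehicle and 100% = reference activator.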 Note: nearly all actives have a fitted effect of over 75% in size. Note: potency is the fitted concentration of half-maximal effect. The following applies: NCI-H358 eGFP-delta133p53alpha fluorescence, 24 h; activation: stronger effect = higher value. In outline: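 NCI-H358 cells pre-induced 24 h with 10 ng/ml doxycycline to express N-terminal eGFP-delta133p53alpha, then dosed 24 h at 37C without doxycycline; fixed, Hoechst-stained, GFP intensity by laser scanning cytometry, normalized to DMSO (0%) and 57.5 uM 5-azacytidine (100%).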
A general note: In qHTS, concentration-response curves come from the screen itself.

In experiment [2] the target is Aldehyde dehydrogenase, mitochondrial (Homo sapiens) (UniProt P05091). Nature of the experiment: qHTS for Inhibitors of the Aldehyde Dehydrogenase Family (ALDH2) Primary screen (AID 2061308).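 Note: plate controls were vehicle for no effect and reference inhibitor for full effect; nearly all actives have a fitted effect of over 55% in size.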
In experiment [3] the target is Retinaldehyde dehydrogenase 3 (Homo sapiens) (UniProt P47895). Put plainly: qHTS for Inhibitors of the Aldehyde Dehydrogenase Family (ALDH1A3) Validation screen (AID 2061312). Note: % is set by controls: 0 for no effect and ±100 for the full control effect; nearly all actives have a fitted effect of over 45% in size.
Experiment [4] has the same target. Nature of the experiment: qHTS for Inhibitors of the Aldehyde Dehydrogenase Family (ALDH1A3) Primary screen (AID 2061315).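 Note: plate controls were DMSO vehicle for no effect and reference inhibitor for full effect.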
A short description of experiment [5]: BET inhibitor-based combinations targeting novel dependencies in MECOM-rearranged (r) AML: SET-2 cell line (AID 2202231).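 For viability: plate controls were DMSO treated cells for no effect and wells without cells for full effect.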 Note: nearly all actives have a fitted effect of over 35% in size. Note: potency is the fitted concentration of half-maximal effect. The following applies: SET-2 AML cells viability, CellTiter-Glo luminescence, 48 h; viability: stronger effect = lower value, concentration not given here. Summed up: (§1)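 AML cell lines seeded at 500 cells/well, treated with 11-point dose curves for 48 h. Viability by CellTiter-Glo luminescence, normalised to DMSO and empty wells; activity expressed as AUC and per-cell-line Z-transformed AUC.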
For orientation: ATP-based viability assays read luminescence as a measure of living cells.

Experiment [6] can be described thus: BET inhibitor-based combinations targeting novel dependencies in MECOM-rearranged (r) AML: OCI-AML3 cell line (AID 2202232). Note: nearly all actives have a fitted effect of over 35% in size. Note: potency is the fitted concentration of half-maximal effect. The following applies: Potency: OCI-AML3 viability. In outline:
as §1

Experiment [7] can be described thus: BET inhibitor-based combinations targeting novel dependencies in MECOM-rearranged (r) AML: MV-4-11 cell line (AID 2202233). Note: nearly all actives have a fitted effect of over 45% in size. Note: potency is the fitted concentration of half-maximal effect. In outline:
(§2)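 Cells at 500/well were exposed for 48 hr to MIPE v5.0 drugs as 11-point dose curves. Viability was read by CellTiter-Glo luminescence and normalized to DMSO and empty-well controls. Activity was expressed as AUC and per-cell-line Z-AUC.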

Experiment [8] in a line: BET inhibitor-based combinations targeting novel dependencies in MECOM-rearranged (r) AML: HNT-34 cell line (AID 2202234). Note: nearly all actives have a fitted effect of over 35% in size. Note: potency is the fitted concentration of half-maximal effect. Summed up: as §2
A short description of experiment [9]: BET inhibitor-based combinations targeting novel dependencies in MECOM-rearranged (r) AML: UCSD-AML1 cell line (AID 2202235). Note: nearly all actives have a fitted effect of over 40% in size. Note: potency is the fitted concentration of half-maximal effect. In outline: as §2
Experiment [10] is described as follows: BET inhibitor-based combinations targeting novel dependencies in MECOM-rearranged (r) AML: AML-191 cell line (AID 2202236; note: nearly all actives have a fitted effect of over 35% in size; note: potency is the fitted concentration of half-maximal effect). Summed up: as §1
The nature of experiment [11]: BET inhibitor-based combinations targeting novel dependencies in MECOM-rearranged (r) AML: AML-194 cell line (AID 2202237; note: nearly all actives have a fitted effect of over 40% in size; note: potency is the fitted concentration of half-maximal effect). In outline:
as §1

Where “and” joins values, the source holds several entries; their conditions need not be identical. Equal entries are not always repeated. Results filed as inconclusive are left out. Values without a mark were called inactive. Calls of active or inactive are those of the source. Calls come from the whole dose curve; as a rule, active = well fitted curve in the direction sought with a large enough effect; inconclusive = small, poorly fitted or top-dose-only effect, or another doubt; inactive = no such curve, though single readings can be large; an effect the other way counts as inactive or inconclusive.

Sequence of Cellular tumor antigen p53 (Homo sapiens) (P04637 whole entry, looked up): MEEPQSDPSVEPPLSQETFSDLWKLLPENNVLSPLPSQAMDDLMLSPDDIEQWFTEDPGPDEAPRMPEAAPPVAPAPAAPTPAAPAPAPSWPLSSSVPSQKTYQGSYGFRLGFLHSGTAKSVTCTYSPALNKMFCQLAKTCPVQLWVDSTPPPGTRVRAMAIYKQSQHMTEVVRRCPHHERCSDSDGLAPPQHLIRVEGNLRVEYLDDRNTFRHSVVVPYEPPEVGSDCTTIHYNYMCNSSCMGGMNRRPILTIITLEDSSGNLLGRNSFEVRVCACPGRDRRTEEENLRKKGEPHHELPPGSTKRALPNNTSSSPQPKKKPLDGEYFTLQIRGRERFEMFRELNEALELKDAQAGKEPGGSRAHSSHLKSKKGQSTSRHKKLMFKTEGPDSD

As for `CN1CCN(C2=Nc3ccccc3Nc3ccc(OS(=O)(=O)C(F)(F)F)cc32)CC1`, the activation in experiment [1] is -11.9%. Moreover, the Potency entry in [2], in [3] and in experiment [4] was “inactive” in each case.

For the compound `NC(=O)c1cccc2[nH]c(-c3ccc(C4CCCN4)cc3F)nc12` (stereo unspecified), the activation in [1] is 0%. Further, the Potency entry in experiment [2], in [3] and in experiment [4] was “inactive” in each case.

As for `CC1(C)CCC(C)(C)c2cc([C@@H](O)C(=O)Nc3ccc(C(=O)O)cc3F)ccc21`, the activation in [1] is -4.77%. Besides, the Potency result in [2], in experiment [3] and in [4] was “inactive” each time.

For `NCC1CCN(c2nccc(-c3ccc4ccccc4c3)n2)CC1`, the Potency in experiment [1] was 23.9 µM (active); in [5], 16.6 µM (active); in [6], 4.68 µM (active); in experiment [7], 4.17 µM (active); in experiment [8], 8.33 µM (active); in [9], 2.95 µM (active). Besides, the Potency in experiment [10] was 2.63 µM (active); in experiment [11], 2.95 µM (active). Besides, the Potency result in experiment [2], in [3] and in [4] was “inactive” throughout.

`COc1cc(CCc2cc(NC(=O)c3ccc(N4C[C@@H](C)N[C@@H](C)C4)cc3)n[nH]2)cc(OC)c1`: the activation in experiment [1] was 1.33% and -3.34%. Also, the Potency result in [2], in experiment [3] and in experiment [4] was “inactive” each time. Also, the Potency is 20.9 µM (active) in [5]; 18.6 µM (active) in [6]; 2.09 µM (active) in experiment [7]; 7.42 µM (active) in experiment [8]; 7.42 µM (active) in experiment [9]; 14.8 µM (active) in experiment [11].

For `O=C(c1ccc(NS(=O)(=O)c2cccc3cccnc23)cc1)N1CCN(CC2CC2)CC1`, in [1], the activation was -3.34%. The Potency entry in [2], in [3], in experiment [4], in [6], in experiment [7] and in [8] was “inactive” in each case. In addition, the Potency entry in [9], in experiment [10] and in experiment [11] was “inactive” each time. In addition, in [5], the viability was 115%.

For `CN(C)C1CCN(C(=O)c2ccc(NC(=O)Nc3nc(N4CCOCC4)nc(N4CCOCC4)n3)cc2)CC1`, in [1], the activation is -12.1%. The Potency result in experiment [2], in experiment [3] and in experiment [4] was “inactive” in each case. Further, the Potency is 5.25 µM (active) in experiment [5]; 0.132 µM (active) in experiment [6]; 0.105 µM (active) in experiment [7]; 0.105 µM (active) in experiment [8]; 0.296 µM (active) in experiment [9]; 0.59 µM (active) in experiment [11].

On to `O=P(O)(O)C(O)(Cc1cccnc1)P(=O)(O)O`, for which the activation in experiment [1] is 20.9% and -4.4% and 7.64%. Also, the Potency entry in experiment [2], in experiment [3], in experiment [4], in [6], in experiment [7] and in experiment [8] was “inactive” throughout. The Potency entry in experiment [10] and in experiment [11] was “inactive” each time. Moreover, the viability in experiment [5] was 110%.

As for `CC[C@@H](C)Nc1cc(C(=O)NC2CC3CC[C@@H](C2)N3c2ccc(C(=O)C3CC3)cn2)c(C)cc1C(N)=O` (stereo partly specified), the activation in experiment [1] was 20.5%. The Potency result in experiment [2], in experiment [3] and in experiment [4] was “inactive” throughout. Also, the Potency in experiment [5] was 0.132 µM (active); in [6] it was 0.0661 µM (active); in [7], 0.0417 µM (active); in [8], 0.105 µM (active); in experiment [9], 0.132 µM (active); in [10], 0.118 µM (active). For the same compound, the Potency in experiment [11] is 0.105 µM (active).

On to `C#CC[C@H](c1nc2cc(Cl)ccc2c(=O)n1Nc1ccccc1)N(CCCN)C(=O)c1cccc(Cl)c1F`, for which the Potency in experiment [1] is 4.78 µM (active); in [5] it was 10.5 µM (active); in experiment [6] it was 0.59 µM (active); in experiment [7], 1.05 µM (active); in experiment [8] it was 0.372 µM (active); in experiment [9], 1.05 µM (active). Besides, the Potency in [10] and in [11] was 3.32 µM (active) each time. Besides, the Potency result in experiment [2], in experiment [3] and in experiment [4] was “inactive” each time.

In the case of `COc1cccc(-c2cc(F)ccc2C2Cc3nc(N)nc(C)c3C(=O)N2)n1` (stereo unspecified), in experiment [1], the activation is 2.86%. The Potency entry in [2], in experiment [3] and in experiment [4] was “inactive” throughout. In addition, the Potency in experiment [5] is 0.0742 µM (active); in experiment [6] it was 0.0661 µM (active); in [7], 0.0417 µM (active); in [8], 0.132 µM (active); in [9], 0.105 µM (active); in experiment [10], 0.0934 µM (active). In addition, the Potency in [11] is 0.0934 µM (active).

Turning to `Nc1nc(F)nc2c1ncn2[C@@H]1O[C@H](CO)[C@@H](O)[C@@H]1O`, the activation in experiment [1] was -5.02% and -9.07%. Besides, the Potency result in experiment [2], in experiment [3] and in experiment [4] was “inactive” in each case. Also, the Potency is 14.8 µM (active) in experiment [5]; 10.5 µM (active) in experiment [6]; 9.34 µM (active) in experiment [7]; 14.8 µM (active) in experiment [8]; 1.05 µM (active) in experiment [9]; 2.95 µM (active) in experiment [10]. Also, the Potency in experiment [11] is 3.72 µM (active).

Regarding `Cc1[nH]c(/C=C2\C(=O)Nc3ccc(S(=O)(=O)N(C)c4cccc(Cl)c4)cc32)c(C)c1C(=O)N1CCN(C)CC1`, the activation in experiment [1] is -19.1%. Moreover, the Potency entry in [2], in experiment [3] and in [4] was “inactive” throughout. Moreover, the Potency in experiment [5] is 20.9 µM (active); in experiment [6], 10.5 µM (active); in experiment [7], 4.68 µM (active); in [8] it was 16.6 µM (active); in [10] it was 7.42 µM (active); in [11] it was 7.42 µM (active).

Turning to `O=C(COCC(=O)N1CCN(C(c2ccccc2)c2ccccc2)CC1)Nc1ccc(Cl)cc1C(=O)O`, the activation in [1] was -25.3%. In addition, the Potency entry in experiment [2], in experiment [3], in experiment [4], in [6], in experiment [7] and in experiment [8] was “inactive” in each case. For the same compound, the Potency result in experiment [9], in experiment [10] and in experiment [11] was “inactive” throughout. Moreover, the viability in experiment [5] is 119%.

Consider `NCC(=O)Nc1ccc(-n2nc(C(F)(F)F)cc2-c2ccc3c(ccc4ccccc43)c2)cc1`, for which the activation in [1] is -7.41%. Moreover, the Potency result in experiment [2], in experiment [3], in [4] and in [9] was “inactive” throughout. The Potency was 11.8 µM (active) in experiment [5], 18.6 µM (active) in experiment [6], 4.68 µM (active) in experiment [7] and 16.6 µM (active) in experiment [10].

Consider `C[C@@]1(c2cc(-c3cncnc3)c(F)cc2F)CCSC(N)=N1`, for which the activation in [1] was 19.2% and -1.91%. For the same compound, the Potency result in experiment [2], in experiment [3], in experiment [4], in [6], in experiment [7] and in experiment [9] was “inactive” throughout. Also, the Potency result in experiment [10] and in experiment [11] was “inactive” throughout. In addition, the viability in experiment [5] was 111%.

Take `O=C(C(c1ccccc1)c1ccccc1)N1CCN(CC(O)COc2cccc3ncccc23)CC1` (stereo unspecified): the activation in experiment [1] is 4.77%. The Potency entry in experiment [2], in experiment [3] and in experiment [4] was “inactive” in each case. Besides, the Potency in experiment [5] is 20.9 µM (active); in experiment [6], 11.8 µM (active); in [7] it was 18.6 µM (active); in experiment [10] it was 18.6 µM (active).
